Screening results: PubChem BioAssay, several laboratories
PrPC TRFRET = inhibitors of human cell surface prion protein PrPC; P04156; TR-FRET read-out; inhibition, % at 13.8 µM; 0.43% of 370,000 active; in the data active = inhibition above about 24%; note: 0% = median of the test wells and 100% = reference compound wells
PriA SSB inh = inhibitors of Klebsiella pneumoniae PriA binding to SSB C-terminal tail; inhibition, % at 33 µM; 0.6% of 430,000 active; AlphaScreen SSBct-PriA binding, biotinylated peptide; in the data active = inhibition mostly above about 37%, no sharp cut-off; inactive = mostly below about 20%;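 note: plate controls were negative control peptide for no effect and reference peptide for full effect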
TcdB GH inh = inhibitors of Clostridioides difficile toxin B glycohydrolase; P18177; TcdB glycohydrolase enzymatic assay, plate reader; inhibition, % at 9.99 µM; 0.24% of 350,000 active; in the data active = inhibition above about 10%
VHR inh abs = inhibitors of human VHR1 phosphatase (DUSP3); P51452; recombinant VHR phosphatase, pNPP absorbance; inhibition, % at 13.3 µM; 0.52% of 290,000 active; AID 1654; in the data active = inhibition above about 50%
CCHF vOTU inh-1 = CCHFV vOTU protease inhibition; Pep-AMC fluorescence; inhibition, % at 11.5 µM; 0.55% of 370,000 active; note: 0% = vehicle wells with enzyme and 100% = no enzyme wells
Vc quorum ag = quorum light induction in luxS cqsA deficient V. cholerae | activation, % at 18.7 µM | 0.16% of 350,000 active | V. cholerae BH1578 lux reporter, luminescence, 6 h; in the data active = activation mostly above about 9.7%, no sharp cut-off
CCHF vOTU inh-2 = confirmation of CCHF virus vOTU protease inhibitors; shares compounds with CCHF vOTU inh-1; Recombinant CCHFV vOTU, Pep-AMC fluorescence; inhibition, % at 11.5 µM; 17% of 1,900 active
* hit, by the source's call; i = inactive; / = no result shown. Shown are actives, neighbours in structure and some others; about 1.5% of the full set was active somewhere. Cut-off read from the data, not from the text of the source, unless noted: active = inhibition above about 30%; inactive = the rest.

SMILES	PrPC TRFRET	PriA SSB inh	TcdB GH inh	VHR inh abs	CCHF vOTU inh-1	Vc quorum ag	CCHF vOTU inh-2
Cn1c(-c2ccc3nc(N)sc3c2)nc2cc(N)ccc21	12	9	/	26	34*	0	-38
O=C(Cc1c[nH]c2ccccc12)Nc1ccc(Nc2cccnc2)c(-c2ccc(-c3ccccc3)cc2F)c1	-6	/	0	/	30*	/	-25
C[C@H](Oc1ccccc1)C(=O)NCCc1nc(C2CC2)cc(C(F)(F)F)n1	/	-19	/	/	/	/	/
COCC(=O)N1CC[C@@H]2[C@H]1c1cc(-c3cccc(F)c3)ccc1N(C)[C@@H]2CO	/	/	0	/	/	/	/
O=C1CC(N2CCOCC2)=NN1c1ccc([N+](=O)[O-])cc1	-2	5	0	9	104*	-1	2
CCCCOC(=O)CSc1nc2c(c(=O)[nH]c(=O)n2C)n1C/C=C(\C)Cl	0	-10	/	-4	31*	i	-10
O=C(Nc1ccccc1)c1cc(C2CCCCN2S(=O)(=O)c2cccs2)on1 (centres undefined)	22	/	1	/	-7	i	/
Cc1cc(C)c(NC(=O)CSc2ncnc3c2nnn3Cc2ccccc2F)c(C)c1	/	-12	/	/	/	/	/
O=C(c1cc2ccccc2o1)N1CCN(C[C@H](O)c2ccco2)CC1	/	-3	/	/	/	/	/
COc1ccc(Cc2nc(-c3cccs3)no2)cc1OC	9	-26	-4	17	31*	0	-11
COc1cc(NC(C)CCCN)c2ncccc2c1Oc1ccccc1 (centres undefined)	4	16	/	-1	30*	0	-3
Cc1cc(=O)n(-c2ccc(C(=O)O)cc2)[nH]1	-3	0	-3	10	54*	-2	-20
NS(=O)(=O)c1ccccc1NC(=O)NC1(C(F)(F)F)Oc2ccccc2O1	/	26	/	/	/	/	/
CC(C)(C)c1cc[n+](C2=C([O-])c3ccccc3C(=O)/C2=N\S(=O)(=O)c2cccs2)cc1	-54	/	2	17	77*	i	70*
CC1CN(S(=O)(=O)c2ccc(C(=O)Nc3nc(-c4ccccn4)cs3)cc2)CC(C)O1 (centres undefined)	/	26	/	/	/	/	/
COC(=O)Nc1ccc(S(=O)(=O)N2CCC(C)CC2)cc1	-2	-2	/	16	-9	0	/
OCC1OC(n2ccc3c2ncn2ncnc32)C(O)C1O (centres undefined)	-6	/	1	/	10	1	/
O=C1C=C(O)c2cccc(O)c2C1=O	-11	0	-8	14	94*	0	16
CC1CCC(NC(=O)C(NS(=O)(=O)c2cccc3nsnc23)C(C)C)CC1 (centres undefined)	-32	12	1	11	31*	i	-11
c1ccc(CCNc2nc(-c3ccccn3)cs2)cc1	-4	20	/	10	2	i	/
CSc1ccc(CC(=O)O)cc1	/	-8	/	/	/	/	/
Cc1ccc(NC(=O)c2ccc(Cl)c([N+](=O)[O-])c2)cc1N1CCCCC1=O	/	8	/	/	/	/	/
COc1cccc(C(O)c2nc(-c3ccccc3C)cs2)c1 (centres undefined)	7	/	-1	/	-2	-1	/
Clc1ccc(/C=N/Nc2ccccc2)cc1	/	i	/	/	/	/	/
O=C(Cc1ccccc1Cl)NCc1cnn2ccccc12	/	7	/	/	/	/	/
SMILES	PrPC TRFRET	PriA SSB inh	TcdB GH inh	VHR inh abs	CCHF vOTU inh-1	Vc quorum ag	CCHF vOTU inh-2
CCCCCCCCN1C(=O)[C@H](CC(=O)NCc2ccccc2)C[C@@]2(C(=O)OC)CCCCC=C12	12	/	-2	/	40*	/	31*
O=c1[nH]ncc(N/N=C\c2cccs2)c1Cl	-21	/	-2	22	30*	0	-8
CCOC(=O)Cc1cc(=O)n2[nH]c(C)c(-c3ccccc3)c2n1	9	-18	/	-6	3	i	/
CN(C)CC#Cc1cccc(-c2nc(C(=O)O)cc3c2[C@H](CCO)N(S(=O)C(C)(C)C)C3)c1 (some centres undefined)	/	/	0	/	/	/	/
CCOc1ccc(N=Nc2c(=O)[nH]n3c(=O)cc(C)[nH]c23)cc1	-49	-3	/	33	36*	0	10
COc1ccc(N2CCN(c3oc(COc4ccc(C)cc4)nc3C#N)CC2)cc1	/	89	/	/	/	/	/
CCOCCCNc1ncnc2c1[nH]c1ccccc12	13	-1	/	-2	-2	i	/
COC(=O)[C@]12C[C@H](CC(=O)NCc3cccc(C(F)(F)F)c3)C(=O)N(Cc3ccco3)C1=C[C@H](C(C)(C)C)O[C@@H]2C	11	/	/	/	32*	/	5
COC(=O)C1=C(C)N(Cc2ccccc2C(F)(F)F)C(=NCc2ccc(C(F)(F)F)cc2)NC1c1cccc(Cl)c1 (centres undefined)	9	/	0	/	36*	/	-5
O=C1Cc2ccccc2C(=O)N1OCc1ccc(Cl)cc1Cl	-2	-17	0	-17	36*	-1	-3
O=[N+]([O-])c1c(NCCCO)cc(SCc2ccco2)c2nonc12	-30	-8	7	-2	48*	-4	1
CCCCCCCCN1C(=O)[C@@H](CC(=O)NCCc2ccccc2OC)C[C@@]2(C(=O)OC)C1=C[C@H](C(C)C)O[C@@H]2C1CC1	1	/	/	/	35*	/	16
O=C1c2cccc3c(Cl)ccc(c23)C(=O)N1CCc1ccccc1	/	0	/	/	/	/	/
COc1ccc(CCNC(=O)c2csc3nc(-c4ccc(F)cc4)cn23)cc1OC	/	-8	/	/	/	/	/
NC(=S)N=Nc1c(O)n(Cc2ccccc2)c2ccccc12	4	-12	0	-10	-8	0	/
O=C(Nc1nc(-c2ccccn2)cs1)c1ccc(Cl)c([N+](=O)[O-])c1	/	58	/	/	/	/	/
O=C(NC1CCCCN(Cc2ccc(Cl)cc2)C1=O)c1ccc(COc2ccccc2)cc1 (centres undefined)	16	/	/	/	4	/	/
O=C1NC(=S)S/C1=C\c1cc(Cl)cc(Cl)c1O	3	-2	-1	/	30*	-2	23
Cc1cc2oc(=O)cc(CN3CCCC3)c2cc1Cl	4	/	-3	/	28	/	/
COc1ccccc1CNC(=O)c1cc(-c2ccncc2)nc2c(Cl)cccc12	-20	6	3	2	-9	i	/
COC(=O)[C@]12CCCCC=C1N(CCC1=CCCCC1)C(=O)[C@H](CC(=O)NCCC(C)C)C2	5	/	0	/	44*	/	-6
CCOc1ncccc1C(=O)Nc1cc(S(=O)(=O)N2CCOCC2)ccc1OCC(F)(F)F	-4	9	0	/	55*	3	1
COc1ccc(-c2cc(=Nc3ccccc3)c3cc(C)ccc3o2)cc1	3	29	0	2	-147	i	/
O=C(NC(=S)Nc1ccccc1N1CCCC1)c1cccs1	1	1	4	-18	37*	0	38*
CCC(O)c1c(-c2ccccc2)nn(C)c1Cl (centres undefined)	-5	4	1	12	31*	i	-16
CC1CCCN(c2ccc(C(=O)NCc3ccc4c(c3)OCO4)cc2[N+](=O)[O-])C1 (centres undefined)	-7	33	/	-12	31*	i	-12
